# From PMC5540273 (PLoS ONE, 2017)
# How the values were obtained:
# Conditions in all cases: concentration: 1 μM, replicates: in singlicate; n = 1
# INSRR = system: INSRR
# INSR = system: INSR
# IRAK1 = system: IRAK1
# IRAK3 = system: IRAK3
# IRAK4 = system: IRAK4
# ITK = system: ITK
# [1] = system: JAK1(JH1domain-catalytic)
# [2] = system: JAK1(JH2domain-pseudokinase)
# [3] = system: JAK2(JH1domain-catalytic)
# [4] = system: JAK3(JH1domain-catalytic)
# JNK1 = system: T1, JNK1
# T1 construct: gene MAPK8
# JNK2 = system: T2, JNK2
# T2 construct: gene MAPK9
# JNK3 = system: T3, JNK3
# T3 construct: gene MAPK10
# KIT-autoinhibited = system: KIT-autoinhibited
# KIT = system: KIT
# LATS1 = system: LATS1
# LATS2 = system: LATS2
# LCK = system: LCK
# LIMK1 = system: LIMK1
# LIMK2 = system: LIMK2
# 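Further: KINOMEscan kinase panel screen.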
Structure (SMILES),%Inh (INSRR),%Inh (INSR),%Inh (IRAK1),%Inh (IRAK3),%Inh (IRAK4),%Inh (ITK),%Inh [1],%Inh [2],%Inh [3],%Inh [4],%Inh (JNK1),%Inh (JNK2),%Inh (JNK3),%Inh (KIT-autoinhibited),%Inh (KIT),%Inh (LATS1),%Inh (LATS2),%Inh (LCK),%Inh (LIMK1),%Inh (LIMK2)
FC(F)(F)c1cc(Nc2nccc(-c3c(-c4ccc(Cl)cc4)nn4ncccc34)n2)ccc1Cl [GW829351],0%,0%,0%,0%,0%,0%,0%,0%,13%,0%,8%,58%,65%,1%,38%,0%,0%,0%,0%,0%
CCn1c(-c2ccncc2)nc2cnccc21 [SB-735216],0%,7%,6%,0%,17%,0%,15%,12%,10%,0%,23%,11%,17%,10%,0%,17%,9%,0%,12%,0%
C[C@H]1CC[C@@H](C(=O)Nc2ccccc2)CN1c1cc(-c2ccc3c(N)n[nH]c3c2)nc(N)n1 [GSK2283293],0%,0%,0%,16%,0%,17%,0%,0%,0%,0%,5%,25%,1%,16%,1%,0%,9%,5%,0%,0%
O=C(Nc1ccccc1F)NC1CCN(c2ccnc(Nc3ccc(F)cc3)n2)C1 (stereo not drawn) [GSK1379722],0%,0%,34%,14%,14%,12%,12%,0%,8%,0%,29%,31%,23%,0%,5%,0%,0%,14%,10%,0%
CSc1nn2c(=O)cc(N3CCOCC3)nc2n1Cc1cccc(Cl)c1Cl [GSK2347225],0%,17%,0%,0%,0%,13%,24%,0%,18%,0%,11%,26%,10%,0%,23%,9%,9%,31%,11%,19%
O=C(Nc1ccccc1)Nc1ccc(Oc2ccc3nccn3n2)cc1,1%,0%,0%,0%,0%,20%,28%,2%,8%,0%,0%,0%,0%,28%,95.8%,0%,0%,21%,10%,14%
Oc1ccc2ncnc(Nc3ccc(OCc4ccccc4)cc3)c2c1 [GI262866],18%,0%,0%,0%,5%,4%,12%,0%,0%,0%,0%,0%,0%,0%,48%,0%,0%,2%,0%,4%
COc1ccc(NC(=O)c2ccc(-c3cc(-c4nnc(C)o4)ccc3C)cc2)cc1 [GW595885],0%,0%,37%,0%,16%,6%,9%,0%,12%,0%,20%,17%,12%,0%,64%,0%,0%,18%,3%,0%
CC(C)(C)c1ccc(-n2cnc3c(N)ncnc32)cc1 [SKF-97263],6%,21%,0%,7%,0%,6%,7%,82%,24%,0%,21%,3%,1%,1%,38%,0%,18%,8%,8%,0%
CCCc1ccc(S(=O)(=O)NC2CCN(c3ccnc(Nc4ccc(OC)cc4)n3)C2)cc1 (stereo not drawn) [GSK1379737],0%,0%,39%,0%,24%,14%,34%,0%,73%,0%,20%,21%,0%,0%,37%,0%,0%,16%,0%,100%
Cl.O=S(=O)(c1cccc(F)c1)c1ccc(Nc2ncnc3cc(Br)sc23)cc1Cl [GSK306886],0%,13%,32%,0%,0%,0%,15%,0%,2%,0%,0%,7%,4%,0%,34%,0%,0%,15%,33%,3%
Fc1cccc(COc2ccc(Nc3ncnc4nn5ccccc5c34)cc2Cl)c1 [GW689066],0%,8%,8%,0%,0%,3%,2%,0%,0%,0%,11%,10%,0%,0%,0%,0%,0%,5%,0%,0%
COC(=O)c1cccc(NC(=O)NCCNc2ccnc(Nc3ccc(F)cc3)n2)c1 [GSK1379883],0%,0%,13%,0%,4%,11%,30%,0%,1%,0%,18%,25%,7%,0%,23%,0%,0%,5%,0%,19%
CS(=O)(=O)CCNCc1ccc(-c2ccc3ncnc(Nc4ccc(OCc5ccccc5)c(Cl)c4)c3c2)o1.Cl [GW574783],24%,7%,0%,12%,0%,0%,9%,0%,14%,0%,18%,4%,0%,0%,10%,0%,11%,30%,0%,1%
O=c1cc(N2CCOCC2)nc2n(Cc3cccc(Cl)c3)ccn12 [GSK2296823],0%,0%,60%,32%,16%,19%,0%,0%,10%,0%,21%,12%,7%,4%,11%,0%,46%,17%,15%,0%
OCCOCCn1ccc2ncnc(Nc3ccc(Oc4cccc(Cl)c4)c(Cl)c3)c21,0%,0%,0%,0%,0%,0%,0%,38%,0%,0%,0%,0%,0%,0%,0%,0%,0%,41%,0%,0%
CS(=O)(=O)CCNCc1nc(-c2ccc3ncnc(Nc4ccc(OCc5cccc(F)c5)c(Cl)c4)c3c2)cs1.Cl [GW583340],0%,1%,0%,0%,5%,0%,24%,0%,0%,0%,0%,0%,0%,0%,7%,0%,9%,5%,0%,3%
COc1ccc(NC(=O)Nc2ccc(C)c(-c3ccc(C(=O)Nc4ccncc4)cc3)c2)cc1 [GSK1398475],0%,30%,0%,0%,0%,9%,11%,0%,0%,0%,5%,4%,0%,0%,100%,0%,6%,47%,0%,22%
Cc1cc(N2CCC(NS(=O)(=O)c3ccc(F)cc3)CC2)nc(Nc2cccc(C#N)c2)n1.O=C(O)C(F)(F)F [GSK1653537],0%,0%,0%,0%,4%,1%,7%,0%,6%,0%,16%,17%,0%,0%,0%,0%,0%,10%,0%,0%
N#Cc1ccc(Oc2ccc(Nc3ncnc4cc[nH]c34)cc2Cl)cc1,0%,0%,16%,3%,13%,9%,12%,25%,19%,4%,58%,9%,20%,3%,31%,22%,23%,0%,13%,0%
Clc1cccc(-c2nc(Nc3ccncc3)c3ccccc3n2)c1 [GW873004],4%,0%,7%,9%,0%,21%,0%,16%,0%,13%,0%,0%,0%,1%,10%,14%,0%,31%,54%,12%
